Data from PubChem BioAssay.
“And” between values parts separate entries of the source, which are not always exact repeats. Equal entries are not always repeated. The source made the active and inactive calls.

What was measured:
[1] = test system: Plasmodium falciparum Sir2 (PF13_0152, Sir2A); test: pfSir2 binders on small-molecule microarrays, primary screen, biochemical, small-molecule microarray, 635 nm fluorescence (AID 1098); settings: small-molecule microarray binding, fluorescence 635 nm; higher = more signal;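 further: score merges spot fluorescence intensity with its signal-to-noise ratio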
[2] = small-molecule microarray binders of probe aDKK1, primary screen, biochemical, biotinylated probe, 635/667 nm fluorescence (AID 1099); settings: higher = more signal; small-molecule microarray, probe aDKK1, fluorescence unless noted;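 further: score merges 667nm spot fluorescence with signal to noise across triplicate slides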
[3] = small-molecule microarray binders of probe aCHRDL2, primary screen, biochemical, biotinylated probe, 635/667 nm fluorescence (AID 1100); settings: higher = more signal; small-molecule microarray, probe aCHRDL2, fluorescence unless noted
[4] = splicing luciferase reporter signal modulators, primary screen, spliceosome inhibition project, cell-based, HEK293, splice +/- reporter (AID 1101); settings: luminescence, 24 h; higher = more signal, called active from +8 up or from −8 down unless noted;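 further: HEK293 cells carrying a splicing-competent luciferase reporter gene; test concentration not given here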
[5] = biological target: Fibroblast growth factor 10 (Homo sapiens) (UniProt O15520); test: FGF10 binders on small-molecule microarrays, primary screen, biochemical, small-molecule microarray, 635 nm fluorescence (AID 1102); settings: FGF10 binding, fluorescence 635 nm, higher = more signal
[6] = test system: glycogen synthase kinase-3 (GSK3A per assay name; protocol says GSK3B); test: GSK3 binders on small-molecule microarrays, primary screen, biochemical, small-molecule microarray, 635 nm fluorescence, GSK3A (AID 1103); settings: small-molecule microarray binding, fluorescence 635 nm; higher = more signal; further: the record names both GSK3A and GSK3B
[7] = biological target: Epidermal growth factor receptor (Homo sapiens) (UniProt P00533); test: EGFR binders on small-molecule microarrays, primary screen, biochemical, small-molecule microarray, 635 nm fluorescence (AID 1104); settings: EGFR binding, higher = more signal;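 further: score merges 667 nm emission intensity with spot signal to noise over triplicate slides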
[8] = biological target: Follistatin-related protein 3 (Homo sapiens) (UniProt O95633); test: FSTL3 binders on small-molecule microarrays, primary screen, biochemical, small-molecule microarray, 635 nm fluorescence (AID 1105); settings: FSTL3 binding, higher = more signal;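 further: score merges emission near 667 nm and signal to noise per printed spot across three slides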
[9] = biological target: Dickkopf-related protein 1 (Homo sapiens) (UniProt O94907); test: DKK1 binders on small-molecule microarrays, primary screen, biochemical, small-molecule microarray, 635 nm fluorescence scan (AID 1106); settings: DKK1 binding, higher = more signal;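 further: score merges emission near 667 nm with signal to noise over three replicate slides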
[10] = test system: Inhibin beta A chain (activin A); test: INHBA (activin A) binders on microarrays, primary screen, biochemical, small-molecule microarray, 635 nm fluorescence scan (AID 1107); settings: small-molecule microarray binding, higher = more signal;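 further: mouse activin A protein probed at 4.33 µg/mL on printed slides; score merges bound-protein fluorescence near 667 nm with spot signal-to-noise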
[11] = test system: Human papillomavirus type 1a protein E7 (residues 44-93); test: HPV1a E7 fragment binders on microarrays, primary screen, biochemical, small-molecule microarray, residues 44-93, 635 nm fluorescence (AID 1108); settings: small-molecule microarray binding, fluorescence 635 nm; higher = more signal;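 further: E7 fragment applied at 1 µg/mL in TBST for 1 h at 4 C; score combines spot fluorescence with its signal to noise ratio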
[12] = modulators of HCV replicon luciferase signal, primary screen, HCV replication inhibitor project, Huh7 cells, luciferase reporter (AID 1109); settings: 48 h, higher = more signal;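 further: huh7 hepatoma cells harbouring a luciferase neomycin HCV replicon reporter; luciferase luminescence as measure of HCV replicon replication; test concentration not given here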
[13] = biological target: Left-right determination factor 2 (Homo sapiens) (UniProt O00292); test: LEFTY2 binders on small-molecule microarrays, primary screen, biochemical, small-molecule microarray, 635 nm fluorescence scan (AID 1110); settings: LEFTY2 binding, higher = more signal
[14] = biological target: Calmodulin-1 (Homo sapiens) (UniProt P0DP23); test: CALM1 binders on microarrays, EGTA buffer, profiling panel, biochemical, small-molecule microarray, Cy5-labelled CALM1 (AID 1111); settings: Cy5-CALM1 binding fluorescence, higher = more signal;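 further: labelled calmodulin applied in Tris saline Tween buffer holding calcium plus EGTA and DTT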
[15] = biological target: Calmodulin-1 (Homo sapiens) (UniProt P0DP23); test: calcium-bound CALM1 binders on microarrays, profiling panel, artefact control for SMM control-protein annotation, biochemical, small-molecule microarray, Cy5-labelled CALM1, plus calcium (AID 1112); settings: Cy5-CALM1 binding fluorescence, higher = more signal;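 further: score merges spot fluorescence with signal to noise from triplicate slides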
[16] = small-molecule microarray binders of probe aWnt5a, primary screen, biochemical, biotinylated probe, 635/667 nm fluorescence (AID 1113); settings: higher = more signal; small-molecule microarray, probe aWnt5a, fluorescence unless noted;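 further: score merges 667 nm fluorescence intensity with signal-to-noise per printed feature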
[17] = small-molecule microarray binders of probe aShh, primary screen, biochemical, biotinylated probe, 635/667 nm fluorescence (AID 1114); settings: higher = more signal; small-molecule microarray, probe aShh, fluorescence unless noted;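 further: probe is biotin-labelled aShh protein from a stem cell growth factor screen; measures binding of labelled protein to compounds printed on the slide; score merges feature fluorescence at 667 nm with signal-to-noise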
[18] = small-molecule microarray binders of probe aNog, primary screen, biochemical, biotinylated probe, 635/667 nm fluorescence (AID 1115); settings: higher = more signal; small-molecule microarray, probe aNog, fluorescence unless noted;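 further: probe is biotinylated aNog protein used at 0.15 µg/mL for 1 h at 4 C; z-score combines 667 nm fluorescence of each spot with its signal to noise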
[19] = biological target: Torsin-1A-interacting protein 1 (Homo sapiens) (UniProt Q5JTV8); test: LAP1 binders from COS7 cell lysate, primary screen, small-molecule microarray, 635/667 nm fluorescence (AID 1116); settings: COS7-hLAP1 lysate binding, 635 nm fluorescence, higher = more signal
[20] = biological target: Alpha-bungarotoxin (Bungarus multicinctus) (UniProt P60615); test: alpha-bungarotoxin binders on microarray, profiling panel, artefact control for SMM control protein annotation, biochemical, small-molecule microarray, Alexa647 label, 635/667 nm fluorescence (AID 1117); settings: alpha-BTX-A647 binding fluorescence, higher = more signal
Alpha-bungarotoxin (Bungarus multicinctus), sequence (P60615 whole entry, looked up): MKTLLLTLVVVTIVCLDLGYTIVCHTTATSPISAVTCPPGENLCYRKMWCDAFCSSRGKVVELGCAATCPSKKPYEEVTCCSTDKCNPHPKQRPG

Dickkopf-related protein 1 (Homo sapiens), sequence (O94907 whole entry, looked up): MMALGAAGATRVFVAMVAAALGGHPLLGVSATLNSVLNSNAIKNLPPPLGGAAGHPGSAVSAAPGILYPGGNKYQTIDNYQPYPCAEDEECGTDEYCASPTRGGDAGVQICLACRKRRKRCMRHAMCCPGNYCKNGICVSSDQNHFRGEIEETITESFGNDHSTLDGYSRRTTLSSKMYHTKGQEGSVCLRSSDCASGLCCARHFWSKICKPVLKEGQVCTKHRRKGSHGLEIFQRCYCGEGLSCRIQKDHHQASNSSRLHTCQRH
Torsin-1A-interacting protein 1 (Homo sapiens), sequence (Q5JTV8 whole entry, looked up): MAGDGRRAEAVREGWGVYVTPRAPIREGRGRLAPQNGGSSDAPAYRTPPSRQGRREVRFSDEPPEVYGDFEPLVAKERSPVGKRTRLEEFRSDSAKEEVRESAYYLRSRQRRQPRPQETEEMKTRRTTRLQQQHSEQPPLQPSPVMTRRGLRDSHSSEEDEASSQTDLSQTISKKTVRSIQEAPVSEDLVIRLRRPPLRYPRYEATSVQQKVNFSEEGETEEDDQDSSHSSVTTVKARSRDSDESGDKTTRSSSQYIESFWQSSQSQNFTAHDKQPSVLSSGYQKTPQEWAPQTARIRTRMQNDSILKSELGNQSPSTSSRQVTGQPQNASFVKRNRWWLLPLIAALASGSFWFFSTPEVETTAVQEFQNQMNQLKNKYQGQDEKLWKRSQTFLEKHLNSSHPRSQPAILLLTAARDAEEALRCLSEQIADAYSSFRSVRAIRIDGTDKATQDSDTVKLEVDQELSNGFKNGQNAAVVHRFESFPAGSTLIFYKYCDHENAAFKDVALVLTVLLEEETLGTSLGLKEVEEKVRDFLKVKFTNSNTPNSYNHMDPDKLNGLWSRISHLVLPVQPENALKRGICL
Left-right determination factor 2 (Homo sapiens), sequence (O00292 whole entry, looked up): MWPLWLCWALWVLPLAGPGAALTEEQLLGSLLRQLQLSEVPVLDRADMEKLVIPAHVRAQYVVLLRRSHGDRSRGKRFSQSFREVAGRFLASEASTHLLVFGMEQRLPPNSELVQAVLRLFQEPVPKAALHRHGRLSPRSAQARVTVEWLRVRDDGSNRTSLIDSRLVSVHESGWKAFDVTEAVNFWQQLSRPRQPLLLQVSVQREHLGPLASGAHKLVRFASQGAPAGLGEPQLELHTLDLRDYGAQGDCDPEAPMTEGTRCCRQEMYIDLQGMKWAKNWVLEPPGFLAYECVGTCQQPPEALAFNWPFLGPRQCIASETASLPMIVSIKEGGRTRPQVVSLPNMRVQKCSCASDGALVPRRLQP
Epidermal growth factor receptor (Homo sapiens), sequence (P00533 whole entry, looked up): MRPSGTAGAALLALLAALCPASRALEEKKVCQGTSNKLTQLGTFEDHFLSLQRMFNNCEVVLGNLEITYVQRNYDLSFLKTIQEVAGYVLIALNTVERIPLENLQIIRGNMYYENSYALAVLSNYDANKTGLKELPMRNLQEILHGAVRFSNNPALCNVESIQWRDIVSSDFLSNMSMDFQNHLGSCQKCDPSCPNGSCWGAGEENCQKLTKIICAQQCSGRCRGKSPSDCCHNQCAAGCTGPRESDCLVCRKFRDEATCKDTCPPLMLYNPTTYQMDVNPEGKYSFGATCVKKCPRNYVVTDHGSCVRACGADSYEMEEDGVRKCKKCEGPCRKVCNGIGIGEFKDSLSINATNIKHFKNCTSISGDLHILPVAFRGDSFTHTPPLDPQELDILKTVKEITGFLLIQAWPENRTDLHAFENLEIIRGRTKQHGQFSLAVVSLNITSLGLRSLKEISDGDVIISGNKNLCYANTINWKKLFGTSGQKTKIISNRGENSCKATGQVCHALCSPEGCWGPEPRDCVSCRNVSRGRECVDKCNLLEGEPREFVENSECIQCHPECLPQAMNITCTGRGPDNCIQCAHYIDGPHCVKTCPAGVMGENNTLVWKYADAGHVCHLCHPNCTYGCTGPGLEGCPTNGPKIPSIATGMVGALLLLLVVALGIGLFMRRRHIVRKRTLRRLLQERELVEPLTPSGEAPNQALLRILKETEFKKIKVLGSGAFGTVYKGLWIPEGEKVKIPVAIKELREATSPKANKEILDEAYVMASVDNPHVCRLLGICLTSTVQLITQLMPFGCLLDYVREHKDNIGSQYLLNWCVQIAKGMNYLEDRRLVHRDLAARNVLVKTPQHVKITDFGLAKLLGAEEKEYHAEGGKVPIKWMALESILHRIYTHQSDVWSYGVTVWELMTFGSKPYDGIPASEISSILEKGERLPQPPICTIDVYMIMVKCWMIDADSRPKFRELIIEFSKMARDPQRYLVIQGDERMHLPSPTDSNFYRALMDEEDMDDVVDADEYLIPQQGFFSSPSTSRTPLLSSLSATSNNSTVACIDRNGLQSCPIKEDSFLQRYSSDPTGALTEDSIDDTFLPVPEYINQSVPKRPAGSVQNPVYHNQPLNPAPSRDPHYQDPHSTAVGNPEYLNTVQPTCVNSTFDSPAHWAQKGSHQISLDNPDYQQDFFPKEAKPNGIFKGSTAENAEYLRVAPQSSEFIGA
Fibroblast growth factor 10 (Homo sapiens), sequence (O15520 whole entry, looked up): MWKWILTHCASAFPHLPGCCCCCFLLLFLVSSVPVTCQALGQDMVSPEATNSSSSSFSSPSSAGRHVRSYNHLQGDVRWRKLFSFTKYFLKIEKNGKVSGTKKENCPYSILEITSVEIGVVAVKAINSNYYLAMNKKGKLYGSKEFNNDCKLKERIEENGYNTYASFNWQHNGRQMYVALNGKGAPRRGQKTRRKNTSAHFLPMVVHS
Follistatin-related protein 3 (Homo sapiens), sequence (O95633 whole entry, looked up): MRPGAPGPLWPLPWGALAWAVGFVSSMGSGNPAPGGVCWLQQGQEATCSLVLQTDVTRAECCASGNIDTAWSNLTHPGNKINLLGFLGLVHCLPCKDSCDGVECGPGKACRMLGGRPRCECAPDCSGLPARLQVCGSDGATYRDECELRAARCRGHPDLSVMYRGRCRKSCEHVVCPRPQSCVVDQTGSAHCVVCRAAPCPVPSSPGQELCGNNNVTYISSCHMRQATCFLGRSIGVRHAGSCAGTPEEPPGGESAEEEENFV

Structure (SMILES) | composite z-score [1] | composite z-score [2] | composite z-score [3] | z-score [4] | composite z-score [5] | composite z-score [6] | composite z-score [7] | composite z-score [8] | composite z-score [9] | composite z-score [10] | composite z-score [11] | z-score [12] | composite z-score [13] | composite z-score [14] | composite z-score [15] | composite z-score [16] | composite z-score [17] | composite z-score [18] | composite z-score [19] | composite z-score [20]
CCc1cc2c(nc1CC)CCN(CCC(C)=NOC)C2 | 0.0885 | -0.112 | 0.662 | 0.0386 (inactive) | 0.179 | 0.344 | 0.961 | 0.763 | 0.755 | 1.66 | 0.711 | -1.06 | 0.802 | -0.47 | 0.107 | 0.0375 | -0.117 | -0.148 | 1 | -0.0978
C[C@H]1O[C@H]2C3=C(C(=O)[C@@H]4O[C@@H]4[C@@H]3O)[C@@H]1[C@@H]1[C@@H](C)OC=C3[C@@H](O)[C@H]4O[C@H]4C(=O)[C@]312 | -0.373 | -0.416 | -0.399 | -1.89 (inactive) | -0.131 | -0.572 | -0.132 | -0.727 | 0.133 | 0.38 | -1.18 | -2.57 | -0.107 | -0.806 | -0.447 | -0.125 | -0.0553 | -0.252 | -0.404 | 0.411
C[C@@H]1Cc2c(cnc3c2CN(C)CC3)CO1 | 0.0529 | -0.228 | -0.368 | -0.377 (inactive) | 0.32 | -0.117 | 1.15 | 0.336 | 0.662 | 1.09 | -1.58 | -0.491 | 0.894 | -1.33 | -0.882 | -0.0221 | 0.149 | -0.0689 | -0.217 | -0.138
COC(=O)[C@H]1[C@H](c2ccccc2)C(=O)[C@]2(O)c3ccccc3O[C@@]12c1ccccc1 | 0.219 | -0.291 | -0.463 | -1.58 (inactive) | 0.37 | 0.423 | 0.437 | 0.419 | 0.314 | -0.228 | 0.304 | 0.0741 | 0.832 | 0.384 | -0.0524 | -0.131 | 0.0048 | -0.293 | 0.106 | 0.0914
COC(=O)[C@@]1(Cc2ccccc2)[C@H]2c3cc(C(=O)N(C)C)n(C)c3C[C@H]2CN1C(=O)c1ccccc1 | 1.5 | -0.0842 | 0.836 | -0.806 (inactive) | 0.358 | -0.214 | 0.0444 | -0.443 | -0.631 | 1.09 | -1.91 | -1.42 | -0.611 | 1.96 | 0.514 | -0.107 | 0.214 | 1.65 | 2.25 | 0.0882
CCCc1cc2c(n1Cc1ccco1)C(C)C1CN(C(=O)c3ccccc3)C(C)(C(=O)OC)C21 (stereo unspecified) | 1.16 | 1.6 | 1.52 | 1.76 (inactive) | 0.505 | 1.02 | 0.437 | 0.715 | 0.512 | 1.57 | 0.0223 | -1.28 | 0.392 | 1.9 | 0.425 | 0.117 | 0.239 | 1.65 | 1.4 | 0.899
CC1N(P(=O)(c2ccccc2)c2ccccc2)CC(O)(c2ccccc2)CC12CC2 (stereo unspecified) | 0.639 and 0.752 | -0.135 and 1 | 0.938 and 1.14 | 0.255 (inactive) and -4.15 (inactive) | -0.115 and 0.145 | -0.0785 and -0.283 | -0.678 and 0.158 | -1.67 and -0.931 | -0.657 and -0.814 | 0.388 and 1.1 | 1.36 and 0.0155 | -0.421 and -1.5 | -1.22 and 0.326 | -0.0346 and 1.63 | 0.595 and 1.02 | 0.151 and -0.131 | 0.535 and 0.377 | 0.915 and 1.68 | 1.23 and 1.28 | -0.914 and -0.0679
CCOC(=O)[C@H]1CC=C2C(=O)Oc3ccccc3[C@@H]21 | -0.283 | -0.295 | 0.521 | -0.0119 (inactive) | -0.375 | -0.45 | -0.695 | -0.77 | -1.06 | 0.0965 | 0.252 | -1.93 | -0.562 | -0.229 | -0.42 | -0.129 | -0.366 | 0.356 | -1.28 | -0.0764
C=C1C=C(Br)C2(OCCCO2)[C@H]2OC12 (stereo partly specified) |  |  |  |  |  |  |  |  |  |  |  |  |  |  |  |  |  |  |  | -0.206
COC(=O)[C@@]1(Cc2ccc(F)cc2)[C@H]2c3cc(C(=O)N(C)C)[nH]c3C[C@H]2CN1C(=O)c1ccccc1 | 0.878 | 0.588 [setting not given] | 0.826 [setting not given] | -0.825 [setting not given] (inactive) | 0.554 | -0.275 | -0.157 | -0.589 | -0.503 | 0.938 | 0.717 | -0.0885 | -0.193 | 0.366 | -0.0836 | 0.0151 [setting not given] | -0.343 [setting not given] | 0.519 [setting not given] | 0.125 | 0.125
CCCC[C@@H]1C[C@H]1[C@@H](NP(=O)(c1ccccc1)c1ccccc1)c1ccc(Cl)cc1 | -0.168 | 0.294 | 0.988 | -3.54 (inactive) | -0.668 | -0.924 | -1.5 | -1.57 | -0.818 | 1.18 | -1.21 | -0.657 | -1.67 | 1.14 | 1.32 | 0.0403 | 0.254 | 0.633 | -0.314 | -0.0059
CCCC=C(CCC)[C@@H](NP(=O)(c1ccccc1)c1ccccc1)c1ccccc1 | 0.381 | -0.17 | 0.0101 | -1.55 (inactive) | 0.657 | 0.79 | 0.187 | 0.344 | -0.151 | 0.411 | 1.28 | -1.39 | 0.943 | 1.94 | 0.42 | 0.208 | -0.106 | -0.519 | 0.275 | 0.44
O=P(c1ccccc1)(c1ccccc1)N1CC2(CC2)CC(O)(c2ccccc2)C1 (stereo unspecified) | 0.68 | 0.704 | 0.969 | -3.24 (inactive) | 0.11 | -0.487 | -0.48 | -0.672 | -0.673 | 0.72 | 1.04 | -1.06 | -1.1 | 1.04 | 1.08 | 0.435 | -0.0553 | 1.6 | 1.58 | 0.41
C=C(CC1(C(C)NP(=O)(c2ccccc2)c2ccccc2)CC1)c1ccccc1 (stereo unspecified) | 0.742 | 0.364 | 0.803 | -4.59 (inactive) | 0.623 | 0.0363 | -0.636 | -0.0868 | -0.237 | 0.853 | 1.48 | -1.52 | -0.867 | 0.962 | 0.945 | 0.23 | 0.128 | 0.804 | 1.32 | 0.468
COC(=O)C1(C)C=C2C(=C(C)C(=O)C2C)CN1 (stereo unspecified) | -0.656 | 0.859 | 0.944 | 0.522 (inactive) | -0.618 | -0.623 | -0.885 | -0.729 | -0.706 | 1.11 | -0.131 | -0.0365 | -0.412 | -0.423 | 0.0902 | -0.113 | 0.381 | 1.48 | 1.18 | -0.313
COc1cc2c(cc1O)C(C)N(C)CC2 (stereo unspecified) | -0.528 | 0.0766 | 0.34 | 0.844 (inactive) | -0.0182 | -0.951 | -0.855 | -0.205 | -0.227 | 0.953 | -1.75 | 0.569 | -0.603 | 1.58 | 1.24 | 0.0017 | -0.0769 | -0.343 | 0.0049 | -0.613
COC(=O)[C@@]1(Cc2ccccc2)[C@H]2c3cc(C(=O)N(C)C)[nH]c3C[C@H]2CN1C(=O)c1ccccc1 | 0.45 | 0.425 | 0.709 | 0.454 (inactive) | -0.36 | -1.15 | -0.649 | -1.32 | -1.06 | 1.02 | -0.452 | -0.454 | -0.476 | 0.157 | 0.136 | 0.0037 | 0.333 | 0.629 | 0.533 | -0.0856
